# High-throughput results as filed in PubChem.
# In the library only some 3.5% were active in any assay of this set; here they are far more common.
# TEAD-YAP block – TEAD-YAP interaction inhibition; HEK-TIYL cells, TEAD-Gal4/YAP UAS-luciferase luminescence; inhibition, % at 9.12 µM; hit rate 1.4% among 640,000; in the data active = inhibition above about 32%;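 also: 0% = median of test compound wells and 100% = reference inhibitor wells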
# GPR151 activ – activates the human receptor GPR151 | Q8TDV0 | PathHunter beta-arrestin GPR151 cells, luminescence | activation, % at 11.2 µM | hit rate 1% among 650,000; in the data active = activation above about 4.9%;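 also: 0% = median of compound wells and 100% = cells with positive control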
# Target sequence (Q8TDV0 whole entry, looked up): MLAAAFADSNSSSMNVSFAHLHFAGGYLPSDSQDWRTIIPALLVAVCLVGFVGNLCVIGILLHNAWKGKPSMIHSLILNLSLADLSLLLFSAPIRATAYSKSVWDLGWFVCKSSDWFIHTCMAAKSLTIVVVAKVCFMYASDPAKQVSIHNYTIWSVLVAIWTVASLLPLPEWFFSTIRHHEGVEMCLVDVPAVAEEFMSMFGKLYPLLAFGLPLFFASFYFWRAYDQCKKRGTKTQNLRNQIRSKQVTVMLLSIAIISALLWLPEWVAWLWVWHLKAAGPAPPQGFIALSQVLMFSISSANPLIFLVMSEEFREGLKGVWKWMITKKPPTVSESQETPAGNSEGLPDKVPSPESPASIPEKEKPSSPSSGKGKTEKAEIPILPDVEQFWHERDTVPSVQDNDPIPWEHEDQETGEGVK
# MITF primary – inhibitors of human MITF; inhibition, % at 2.6 µM; hit rate 0.91% among 650,000; AlphaScreen MITF homodimerization, bead proximity signal; O75030; in the data active = inhibition above about 50%;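 also: 0% = vehicle wells with protein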
# FBW7 activator – activators of human E3 ligase FBW7. Q969H0. AlphaScreen FBW7–phospho-cyclin E peptide binding, activator screen. normalized activity (activation), % at 26.1 µM. hit rate 0.13% among 650,000. AID 1259310; in the data active = normalized activity above about 1.9%;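 also: purified mutant Fbw7 with reduced substrate affinity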
# GPR151 conf act – confirmation of human GPR151 activators | shares compounds with GPR151 activ | GPR151 PathHunter beta-arrestin cells, luminescence, 90 min; % of EA-reagent control over plate median | activation, % at 11.2 µM | 6,700 tested, under 10 active;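 active = mean percent activation across replicates above the confirmation screen cutoff of 4.91%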
# GPR119 ag – activates human GPR119 in a GPR151 counter-screen; AID 1508611; shares compounds with GPR151 activ; hit rate 0.3% among 6,700; activation, % at 11.2 µM; GPR119 PathHunter beta-arrestin cells, luminescence, 90 min; 0 = compound-well median, 100 = enzyme-acceptor control;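 active = mean percent activation in the counterscreen above 29.09%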;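 also: counterscreen on off-target GPR119 to flag nonselective hits from the GPR151 activator screen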
# * = called active by the depositor; x = not tested or not shown; ! = not active in a repeat.
SMILES,TEAD-YAP block,GPR151 activ,MITF primary,FBW7 activator,GPR151 conf act,GPR119 ag
CCN(CC)c1nc(NCc2cccc(C(F)(F)F)c2)nc(Nc2ccc(C(F)(F)F)cc2)n1,6,0,8,0,x,x
COC(=O)c1ccccc1NC(=O)CCSCCC(=O)Nc1ccccc1C(=O)OC,1,6.3*,-4,0,-1,-7
O=C(/C=C/c1cccc([N+](=O)[O-])c1)Nc1cccc(F)c1,-42,2,0,0,x,x
CC1Oc2ccccc2C=C1C1/C(=C(\O)c2ccccc2)C(=O)C(=O)N1CCCN(C)C (configuration not stated),4,12*,-3,0,1,-3
Cc1ccc(NC(=O)C(=O)NCC(c2ccc3c(c2)OCO3)N2CCN(C)CC2)c(C)c1 (configuration not stated),-13,6.5*,1,0,0,-7
CN(C)c1ccc(-c2ccc(OC3CCN(S(C)(=O)=O)CC3)cc2)cn1,11,1,5,0,x,x
Oc1ccc(Nc2ncnc3ccc(I)cc23)cc1,16,8.2*,8,0,2,8
NC(=O)c1cccc2c1NC(c1cccc([N+](=O)[O-])c1)C1CC=CC21 (configuration not stated),-5,0,14,0,x,x
CCOc1cc(/C=C(\C#N)C(=O)NCC2CCCO2)ccc1OCCOc1ccccc1 (configuration not stated),12,1,-8,0,x,x
O=C1NC2(CCc3ccccc3C2)C(=O)N1CN1CCN(Cc2ccc3c(c2)OCO3)CC1 (configuration not stated),9,8.3*,5,0,0,-1
COCCCNc1c2c(nc3nnnn13)CCCC2,5,6.1*,5,0,0,-2
Cc1ccc(C)c(N2CCN(C(=O)c3ccc(S(=O)(=O)c4ccccc4Cl)c([N+](=O)[O-])c3)CC2)c1,8,2,5,0,x,x
CCOC(=O)c1c(NC(=O)CSc2nnnn2-c2ccc(OC)cc2)sc(-c2ccccc2)c1C,-3,0,-2,0,x,x
CC(C)C[C@H](O)C(=O)N1CCN(c2ccc3[nH]ncc3c2)CC1,-8,5.0*,8,0,0,13
COc1ccc2c(c1)CC(c1nc(Nc3cn[nH]c3)c3ccccc3n1)CO2 (configuration not stated),-11,1,7,0,x,x
O=C(Nc1ccccc1)N[C@H]1C[C@H]2C(=O)N3CCC[C@@H]3C(=O)N2C1,-15,10*,15,1,2,19
Cc1nc2sc3c(c2c(=O)n1Cc1ccc(C(C)(C)C)cc1)CCCC3,19,2,9,0,x,x
O=C(c1ccco1)N1CCN(C(=S)NCC2CCCO2)CC1 (configuration not stated),9,6.4*,-10,0,0,-2
O=C1C2CCCCC2C(=O)N1c1ccc2nc(SCc3c(Cl)cccc3Cl)sc2c1 (configuration not stated),-1,-1,-12,0,x,x
CC(C)c1onc(C(=O)NC(C)(C)C)c1[N+](=O)[O-],4,1,5,0,x,x
COC(=O)COc1ccccc1/C=C1\SC(=O)N(c2ccccc2)C1=O,1,-1,26,0,x,x
COc1ccc(NC2=C(C(C)=O)C(c3ccc(N(C)C)cc3)C(C(C)=O)C(C)(O)C2)cc1 (configuration not stated),3,13*,1,0,1,13
CCOc1cccc(/C=N\NC(=O)c2ccc(Br)cc2)c1O,13,-1,20,-1,x,x
CC(=O)c1ccc(OCCCC(=O)NCCSCc2ccco2)cc1,-1,1,3,0,x,x
c1ccc(CNc2nc(Nc3ccc(-n4ccnc4)cc3)nc3c2ncn3-c2ccccc2)cc1,-6,2,-1,0,x,x
SMILES,TEAD-YAP block,GPR151 activ,MITF primary,FBW7 activator,GPR151 conf act,GPR119 ag
COC(=O)c1ccc(NC(=O)COc2ccc(C34CC5CC(CC(C5)C3)C4)cc2)cc1,7,5.3*,5,0,-1,3
FC(F)(F)c1cccc(CNc2ccnc(-c3ccccc3)n2)c1,37*!,5.0*!,11,0,1,-4
c1nc(NCC2CCCO2)c2c3c(sc2n1)CCC3 (configuration not stated),-1,7.6*,-3,0,0,6
O=C(Nc1ccc(-c2cn[nH]c2)cc1)[C@@H]1Cc2ccccc2CN1,-5,0,13,0,x,x
COc1ccc(/C=N/Nc2nc(N(C)C)nc(N3CCOCC3)n2)c(OC)c1,-6,0,3,0,x,x
CC1=NN(c2ccccc2)C(=O)/C1=C/c1c(C)[nH]n(-c2ccccc2C)c1=O,-1,2,10,0,x,x
Cn1c(SCC(=O)c2ccc(F)cc2)nnc1-c1cccc([N+](=O)[O-])c1,13,5.7*,5,0,0,-9
OCc1ccc(-c2cnc3c(NCc4cccnc4)nccn23)cc1,15,0,-12,0,x,x
CCN(CC)S(=O)(=O)c1ccc(OCc2ccccc2C#N)c([N+](=O)[O-])c1,7,5.0*,-9,0,0,1
CCNC(=O)C(=O)NCC1CCCN1S(=O)(=O)c1ccc(C)cc1 (configuration not stated),-2,6.2*,-1,0,-1,-3
Cc1ccc2cc3c(nc2c1C)OCCN(C(=O)c1ccco1)C3,6,5.7*,16,0,0,-5
COc1ccc(S(=O)(=O)N(CC(=O)N2CCCC2)c2ccc(C)cc2)cc1,5,12*,-1,0,0,11
CC(=O)NCCCNc1nc2c(C)cc(C)cc2cc1C#N,-3,0,7,1,x,x
COc1cc(OC)cc(C(=O)N2CCc3ccccc3C2CNC(=O)Nc2ccc(Cl)c(Cl)c2)c1 (configuration not stated),4,5.3*,-8,0,1,9
Cc1ccc(N(CC(O)Cn2nc(C)cc2C)S(=O)(=O)c2ccc([N+](=O)[O-])cc2)cc1 (configuration not stated),-10,4.9*,1,0,1,2
Cc1c(-c2ccccc2)c(=O)oc2cc(OCC#N)ccc12,11,6.5*,-3,0,0,8
CCCCN1C(=O)c2ccc(C(=O)Nc3cc(Cl)ccc3C(=O)O)cc2C1=O,8,7.2*,3,0,0,-1
C=CCOc1ccc(C2/C(=C(/O)c3ccc(OCC)c(C)c3)C(=O)C(=O)N2Cc2cccnc2)cc1 (configuration not stated),3,6.6*,-19,0,0,-17
CCc1nc(NCCO)c2nnn(Cc3ccccc3F)c2n1,12,-1,41,1,x,x
CC(C)(C)OC(=O)N1CCC(Nc2nccc(-c3ccc(S(C)(=O)=O)cc3)n2)CC1,-15,3,-3,0,x,x
COC(=O)C(NC(=O)c1ccc(Br)cc1)c1ccccc1 (configuration not stated),16,9.0*,-4,0,2,12
NC(=O)c1c(NC(=O)c2cc3ccccc3oc2=O)sc2c1CCCCCC2,-21,28*,-2,1,0,-1
